Screening results from PubChem.
VACV Venus inh – qHTS for Stage-Specific Inhibitors of Vaccinia Orthopoxvirus: Venus Reporter Primary qHTS; Potency, µM (series often up to 36.5 µM), for inactives: at the top dose activity change, negative = inhibition, usual class: inhibitors; Vaccinia virus Venus reporter expression, fluorescence; 330,000 compounds, 0.46% hits; calls by dose curve; tested in A549 cells; note: potency is the fitted concentration of half-maximal effect; % is set by controls: 0 for no effect and ±100 for the full control effect; nearly all actives have a fitted effect of over 30% in size
Marburg entry inh – qHTS for inhibitors of binding or entry into cells for Marburg Virus. AID 540276, 2011. 300,000 compounds, 1.8% hits. Potency, µM (top dose mostly 37.8 µM), for the others: at the top dose activity change, negative = inhibition, most hits filed as inhibitors. Marburg virus pseudotyped entry inhibition, cell reporter; calls by dose curve; tested in HEK293 cells; note: potency is the fitted concentration of half-maximal effect; % is set by controls: 0 for no effect and ±100 for the full control effect
Lassa entry inh – qHTS for Inhibitors of binding or entry into cells for Lassa Virus; Lassa virus pseudotype entry inhibition, cell reporter; Potency, µM (highest dose often 37.9 µM), for inactives: at the top dose activity change, negative = inhibition, hits mostly inhibitors; 300,000 compounds, 1.2% hits; calls by dose curve; tested in HEK293 cells; note: potency is the fitted concentration of half-maximal effect; % is set by controls: 0 for no effect and ±100 for the full control effect; nearly all actives have a fitted effect of over 50% in size
Cycloheximide cs – Cycloheximide Counterscreen for Small Molecule Inhibitors of Shiga Toxin | cell reporter, cycloheximide protein synthesis inhibition counterscreen | max response, % | 300,000 compounds, 12% hits; in the data active = max response mostly above about 13%, no sharp cut-off; inactive = mostly below about 14%; note: read at 38.3 µM for the half of the compounds with a filed dose; 0% is about no effect
VACV mCherry inh – qHTS for Stage-Specific Inhibitors of Vaccinia Orthopoxvirus: mCherry Reporter Primary qHTS. Vaccinia virus mCherry reporter infection, fluorescence. Potency, µM (titrated, usually from 36.5 µM), for the others: at the highest dose activity change, negative = inhibition, usual class: inhibitors. 310,000 compounds, 0.63% hits. AID 720579, 2013; calls by dose curve; tested in A549 cells; note: potency is the fitted concentration of half-maximal effect; % is set by controls: 0 for no effect and ±100 for the full control effect; nearly all actives have a fitted effect of over 35% in size
Shiga toxin inh – A qHTS for Small Molecule Inhibitors of Shiga Toxin. inhibition, % at 38.7 µM. Vero cells, Shiga toxin protein synthesis inhibition reporter. 290,000 compounds, 9.2% hits. AID 2315, 2010; in the data active = inhibition mostly above about 28%, no sharp cut-off; inactive = mostly below about 43%; note: 0% is about no effect
Numbers without * were called inactive; i = inactive; ? = inconclusive; . = no result given; [ ] = dose if it differs, or a comment. Shown is part of a subset that was picked to be rich in hits.

SMILES	VACV Venus inh	Marburg entry inh	Lassa entry inh	Cycloheximide cs	VACV mCherry inh	Shiga toxin inh
CC(=O)Nc1ccc(NC(=O)CCCSc2nc3ccccc3s2)cc1	-12%	1%	22%	19*	-2%	24
COCc1[nH]nc2c1[C@@H](c1ccnc3ccccc13)C(C#N)=C(N)O2	.	-15%	.	.	.	.
FC(F)(F)c1nc(-c2cccs2)ncc1-c1nnnn1-c1ccc(Cl)cc1	.	?	16µM*	-2	.	3
N#Cc1ccc(N2CCCNCC2)nc1	.	.	.	-4	.	-4
Cc1ccc(CNC(=O)C2CCC(=O)N(CC3CCCCC3)C2)o1 (centres undefined)	-5%	1%	?	4	i	19
CC(CCc1ccccc1)NCC#N (centres undefined)	-8%	.	.	1	-9%	-2
O=C(CSc1nnc(Cc2ccccc2)n1C1CCCCC1)N1CCOCC1	-9%	-1%	12%	16*	-10%	-25
COc1ccc([C@H]2C(C#N)=C(SC)NC3=C2C(=O)CC(C)(C)C3)cc1	.	-8%	.	.	.	.
CCOC(=O)N1CCc2c(sc(NCc3ccc(N(C)C)cc3)c2C(=O)Nc2ccc(OC)cc2)C1	-9%	.	?	.	-4%	.
COc1ccccc1CNC(=O)Cn1c(=O)oc2cc(S(=O)(=O)NCc3ccccc3)ccc21	-12%	.	?	.	-17%	.
CCOC(=O)C1(Cc2cccc(OC)c2)CCCN(C(=O)c2cc(C)on2)C1 (centres undefined)	-7%	8%	1%	37*	i	92*
CC(C)N1CCC(NC(=O)Nc2ccc3c(c2)OCO3)CC1	10%	2%[46.1 µM]	21%	29*	-13%	28
Cc1cc2ccccc2n1CCNC(=O)c1ccc(Br)cc1	3%	2%[46.1 µM]	-13%[46.1 µM]	.	-6%	.
COc1ccc(-c2csc(NC3OC(=O)c4c3ccc(OC)c4OC)n2)cc1OC (centres undefined)	?	?	-11%	12*	?	12
COC(=O)/C(C#N)=C1/C=Cc2ccccc2N1C	.	20%	1%	26*	.	61*
CC(=O)Nc1ccc(N2CCCCC2)cc1	-6%	29%	7%	11	-12%	24
Cc1c(/C=N/NC(=O)c2ccc(Br)o2)cnn1C	-9%[7.34 µM]	3%[46.1 µM]	20%	38*	i[7.34 µM]	57*
Cc1noc(C)c1COC(=O)c1cc(C)n(-c2ccccc2)c1C	.	-29%	-51%	51*	.	38*
O=C(Nc1ncccc1O)c1cc2ccccc2o1	-23%	?	1.3µM*	.	-22%	.
Cc1cc(=O)[nH]c(N/N=C/c2ccccn2)n1	?	2.6µM*	7.1µM*	14*	?	-34
Cc1ccc(OCCCC(=O)Nc2nccs2)cc1	-16%	-4%	5%	23*	-21%	42*
c1ccc(-c2noc(C34CC5CC(CC(C5)C3)C4)n2)cc1	2%	-1%	10%	14*	.	19
O=C(NCC(c1cccnc1)N1CCOCC1)c1ccc2c(c1)OCO2 (centres undefined)	.	?	9%	10	.	32
COC(=O)c1c(C(=O)OC)c(C)n(Cc2ccco2)c1C	-4%	-26%[46.1 µM]	2%	-3	i	-11
Cc1ccc(Cl)cc1NC(=O)c1sc2nc(-c3ccccc3)cn2c1C	-3%	.	13%[46.1 µM]	.	7%	.
SMILES	VACV Venus inh	Marburg entry inh	Lassa entry inh	Cycloheximide cs	VACV mCherry inh	Shiga toxin inh
COc1cc(OC)cc(C(=O)Nc2ccc(-n3cnnn3)c(C)c2)c1	-13%	8%	0%	22*	i	30*
O=c1cc(-c2ccc(O)cc2)oc2ccccc12	10%	.	.	37*	i	55*
c1ccc(Oc2ccc3ccccc3n2)cc1	-13%	-15%[46.1 µM]	0%	39*	i	130*
COC(=O)c1ccccc1S(=O)(=O)N1CCC(C(=O)OCc2ccc([N+](=O)[O-])cc2)CC1	-9%	?	?	.	-15%	.
O=C(Nc1ccc(N2CCN(C(=O)c3ccco3)CC2)cc1)c1ccco1	2%	?	15%	12*	-7%	43
CC(=O)C(C)Oc1ccc2c3c(c(=O)oc2c1)CCCCC3 (centres undefined)	.	12%	20%	50*	.	83*
O=C(Nc1nc2ccsc2c(=O)s1)c1ccco1	3%	?	?	27*	-12%	97*
COc1ccc(NC(=O)CSc2nncn2C)cc1	-1%	?	11%	25*	-6%	16
COc1ccccc1NC(=O)c1cc(-c2cc(OC)c(OC)c(OC)c2)nc2ccccc12	6%	3.2µM*	?	6	-16%	12
Cn1ccsc1=NC(=O)c1ccc(CS(C)(=O)=O)cc1	5%	?	-3%[46.1 µM]	12	-6%	39*
Cc1c(Cl)cccc1NC(=S)Nn1cnnc1	-17%	-17%	6%	-3	0%	9
Cc1ccnc(N=Cc2c(O)ccc3oc4c(c23)CCCC4)c1	.	-2%	?	26*	.	8
Cc1cc2c(s1)c1cnn(Cc3ccccc3F)c(=O)c1n2Cc1ccccc1F	.	.	.	15	.	7
S=C(NNc1ccc2ccccc2c1)NC1CCCCC1	-24%	?	19%	49*	-14%	61*
CC[C@@]1(C)Cc2c(sc3c2c(=O)n(C)c2nnc(SCc4ccc5c(c4)OCO5)n32)CO1	.	-17%	.	.	.	.
CCCCNC(=O)c1c(-c2ccccc2)c(-c2ccccc2)nn(C)c1=O	-5%	19%[46.1 µM]	?	.	4%	.
CCCCCCN1C[C@@H](n2cc(COC(=O)c3ccccc3)nn2)[C@H](O)C[C@H]1c1ccccc1	.	.	13%[46.1 µM]	.	.	.
O=C(CSC1=NS(=O)(=O)c2cc(Cl)ccc2N1)Nc1ccccc1C(F)(F)F	-5%	3%[46.1 µM]	-23%	.	-8%	.
Cc1ccc(-c2cc(C(=O)NCc3ccccn3)c3ccccc3n2)cc1	-13%	?	?	30*	-21%[1.46 µM]	45
COC(=O)c1ccc(NC(=O)CCn2c(=O)oc3ccccc32)cc1	.	25%	18%	29*	.	40*
COc1cccc(CN2CC(C(=O)N(C)Cc3ccc(C)cc3)CCC2=O)c1 (centres undefined)	.	.	.	43*	.	29
Cn1c(SCCOc2ccccc2)nnc1-c1ccc(NC(=O)CCc2ccccc2)cc1	-4%	.	.	.	-9%	.
N#Cc1nc(-c2ccc(OCc3ccc(Cl)cc3)cc2)oc1N1CCCCC1	-5%	.	.	.	15%	.
Cc1cnc(-n2ncc(C(=O)NCc3ccncc3)c2-c2cccs2)nc1-c1ccc(F)cc1	-16%	.	.	.	i	.
O=C(N/N=C/c1ccc(Cl)cc1Cl)c1ccc2nc[nH]c2c1	.	.	.	24*	.	53*
COc1ccc(NC(=O)CCn2c(-c3ccc(F)cc3)cc(C(C)=O)c2C)c(OC)c1	0%	.	?	.	-13%	.
N/C(=N\OC(=O)COc1ccccc1Cl)c1ccccn1	7%	?	7.3µM*	45*	16%	65*
